# PubChem BioAssay (NCI)
# This is part of a sample that, as a whole, favours compounds with a hit. Of some 83,000 tested, about 20% had one in any assay.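 Plates (96-well) were seeded with cells, treated with compound at one concentration, and incubated for 48 hours before percent growth was determined.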 Unmarked numbers belong to inactive results. Active and inactive are the calls of the source. The calls were made as follows: active = growth percent below 10; inactive = the rest.
# What was measured:
# Test in all cases: NCI-60 one-dose screen, 48 h (100 = growth as untreated, 0 = no growth, -100 = all killed)
# Conditions in all cases: 10 µM unless noted
# SR leukemia = system: SR leukemia
# RPMI-8226 leukemia = system: RPMI-8226 leukemia
# OVCAR-8 ovarian = system: OVCAR-8 ovarian
# OVCAR-5 ovarian = system: OVCAR-5 ovarian
# OVCAR-4 ovarian = system: OVCAR-4 ovarian
# SK-OV-3 ovarian = system: SK-OV-3 ovarian
# IGROV1 ovarian = system: IGROV1 ovarian
# OVCAR-3 ovarian = system: OVCAR-3 ovarian
# HS 578T breast = system: HS 578T breast
# NCI/ADR-RES ovarian = system: NCI/ADR-RES ovarian
SMILES,growth (SR leukemia),growth (RPMI-8226 leukemia),growth (OVCAR-8 ovarian),growth (OVCAR-5 ovarian),growth (OVCAR-4 ovarian),growth (SK-OV-3 ovarian),growth (IGROV1 ovarian),growth (OVCAR-3 ovarian),growth (HS 578T breast),growth (NCI/ADR-RES ovarian)
CC[C@@H](C(=O)[C@@H](C)[C@@H](O)[C@H](C)[C@@H]1O[C@@H]([C@@H](CC)C(=O)NCCc2ccc(F)cc2)CC[C@@H]1C)C1O[C@]2(C=CC(=O)[C@]3(CC[C@@](C)([C@H]4CC[C@](O)(CC)[C@H](C)O4)O3)O2)[C@H](C)C[C@@H]1C (stereo not given in full),41.9%,7.59% (active),32.2%,67.7%,-2.57% (active),44.7%,26.3%,10.5%,48.1%,29.6%
C[C@@H]1CCC[C@H]1CC(N)C(=O)O (stereo not given in full),108%,103%,106%,105%,105%,113%,114%,117%,103%,104%
O=C(c1ccc(Cl)cc1)N1CCN(c2ccnc3cc(Cl)ccc23)CC1,122%,75.9%,87.3%,93%,70.7%,93.6%,92.9%,100%,99.3%,87.7%
O=C(Cc1ccccc1)Nc1nc(O)c(/C=C2\C(=O)C=Cc3ccccc32)s1,104%,106%,97.5%,104%,100%,83%,102%,102%,97.8%,96.7%
CC[C@]12C=CCN3CC[C@@]4(c5cc(NC(=O)CCC(=O)OCc6cn(Cc7ccc(F)cc7)nn6)c(OC)cc5N(C)[C@H]4[C@@](O)(C(=O)OC)[C@@H]1OC(C)=O)[C@@H]32,94.2%,104%,103%,100%,98.2%,90.7%,108%,104%,108%,109%
CCCCCCCCn1ccc2cc(NC(=O)Cn3cc(CN4CCCCC4)nn3)ccc21,5.39% (active),-59.2% (active),42%,73.7%,59.1%,67.5%,45.5%,26%,41.5%,72.7%
COC(=O)c1cc(-c2ccc(OC)cc2)[nH]c1N/N=C/c1c(Cl)cccc1Cl,-16.4% (active),10.9%,14.5%,44.3%,40.6%,18.8%,29%,-72.4% (active),0.353% (active),20%
CCn1c(=S)sc2c(Nc3ccc(F)cc3)nc(-c3cccnc3)nc21,95.6%,88%,43.7%,85.8%,-12% (active),56.6%,75.3%,78.7%,49%,55.4%
O=C(OCc1ccc2cccc(O)c2n1)N1CCN(C(=O)c2cc3cc(F)ccc3[nH]2)CC1,-9.28% (active),-26.1% (active),-40.6% (active),-84.5% (active),-71.8% (active),54.3%,-91.4% (active),-79.3% (active),-21.2% (active),-21.5% (active)
CC(C)(C)n1cc(-c2ccnc(NCCNS(=O)(=O)c3cccc(F)c3)c2)c(-c2ccccc2)n1,32.6%,61%,87.9%,105%,72.7%,102%,97.2%,101%,92.9%,89.5%
COc1cc2c(c(OC)c1OC)C(=O)CC(c1cccc(NC(=O)c3ccc(Br)cc3)c1)O2 (stereo not given),3.88% (active),-4.85% (active),14.1%,95.4%,53.9%,74.7%,45.9%,46.5%,71%,8.47% (active)
C=C(C)[C@@H]1CC[C@]2(C)[C@H](CC=C3[C@@H]4[C@H](C)[C@@H](C)CC[C@]4(CO)CC[C@]32C)[C@@]1(C)CCCN,-35.4% (active),-33.7% (active),-48.5% (active),60.6%,5.39% (active),14.1%,30%,20.1%,25.3%,14.1%
CCCCCCC1(C)NCCO1 (stereo not given),94.5%,101%,96.6%,110%,96%,100%,79.8%,114%,126%,108%
CCOC(=O)c1c2c(n3ccc(C)cc13)C(=O)c1ccccc1C2=O,84.8%,98%,86.1%,109%,101%,103%,78%,88.2%,93.3%,95%
COc1ccc2c(c1)[n+]([O-])c(C(=O)/C=C/C=C(\Cl)c1cc(OC)c(OC)c(OC)c1)c(C)[n+]2[O-],89.5%,109%,43.7%,104%,108%,38%,64.6%,93%,68%,91%
O=C1c2c(c3c4ccccc4[nH]c3c3ccc4ccccc4c23)C(=O)N1CCN1CCCCC1,2.17% (active),9.02% (active),25.6%,74.8%,64.8%,53.7%,52.8%,51.1%,90.2%,40.9%
C[C@]12C=CC(=O)C=C1CCC1C2[C@@H](O)C[C@@]2(C)C1CC[C@]2(O)C(=O)COC(=O)CCC(=O)O (stereo not given in full),98%,64.3%,91.3%,89.9%,98.4%,80.2%,102%,119%,119%,92.1%
Oc1ccc(CN2CCC(N3CCCCC3)CC2)c2cccnc12,19.7%,19.4%,25%,47.2%,22.7%,16%,25.4%,28.8%,27.6%,30.8%
O=C1NC(=O)c2c1c1c3ccccc3ccc1c1[nH]c3ccc(Br)cc3c21,11.4%,-19.9% (active),14.7%,29.7%,10.3%,31%,14.4%,8.73% (active),78.4%,3.52% (active)
CCOC(=O)C1=C(NC)OCC1=O,93.6%,99.6%,98.6%,115%,112%,110%,113%,109%,94.7%,105%
O=C1c2cccnc2C(=O)c2c1c(C(=O)NCCCN1CCCCC1)c1ccccn21,-15.3% (active),-10.9% (active),-13.3% (active),-0.385% (active),-88% (active),-15.7% (active),-43.4% (active),-34.8% (active),36.3%,-15.5% (active)
O=S(=O)(Nc1ccc(Cl)cc1)c1ccc(-c2cnc(C3CC3)o2)cc1,9.93% (active),15%,29.2%,43.9%,63.7%,30.2%,33%,-17.3% (active),4.3% (active),4.42% (active)
O=C(Nc1ccc(-c2nc(N3CCOCC3)c3cccn3n2)cc1)Nc1cccnc1,11%,-12% (active),1.49% (active),10.1%,-10.7% (active),-24.2% (active),-19.2% (active),4.15% (active),-32.3% (active),0.693% (active)
CCOC(=O)CNP(=O)(OC[C@@H](Cc1ccccc1)NC(=O)c1cc2ccccc2s1)Oc1ccccc1 (stereo not given in full),23.9%,79.6%,89.1%,95.4%,88.4%,91.2%,79.9%,79.9%,76.5%,51.4%
Cn1c(-c2ccc(Br)cc2)c(O)c(=O)c2c(F)cccc21,102%,104%,50.9%,63.8%,52.1%,46.3%,48.6%,51.7%,84.9%,21.8%
Cc1cc2c(O)c(-c3cccc(Cl)c3)c3sc(=O)oc3c2cc1C,18.6%,12.1%,41.9%,106%,13.4%,59.4%,41%,18.6%,48.2%,56.3%
